Measured values from PubChem BioAssay AID504929 (The Scripps Research Institute Molecular Screening Center, 2011).
Active and inactive are the calls of the source. How the calls were made is not given here.

Assay: AlphaScreen signal with amyloid beta 1-40, late-stage follow-up, counter-screen for Wee1 degradation inhibitor project, biochemical, amplified proximity luminescence (AID 504929)
Conditions: Abeta1-40 counterscreen, concentration not given here

SMILES | signal
O=[N+]([O-])c1cccc2[nH]c(CNc3nc(N4CCOCC4)nc4c3ncn4-c3ccsc3)nc12 | 60% (active)
c1ccc2[nH]c(CNc3nc(N4CCOCC4)nc4c3ncn4-c3ccsc3)nc2c1 | 75% (active)
